Binding signal data for eight sequences are collected here from publication PMC7862700, “An all-to-all approach to the identification of sequence-specific readers for epigenetic DNA modifications on cytosine”.

Holding throughout (assay): DAPPL (digital affinity profiling via proximity ligation, sequencing); 10 mM Tris-HCl pH 7.5, 50 mM NaCl, 1 mM DTT, 4% glycerol, room temperature, 30 min; GST-TFs on glutathione beads, 16-mer random dsDNA library, 0.1% formaldehyde crosslink after washing; high values mean tight binding
The target in one assay is T1, FEV (Homo sapiens, UniProt Q99581 1-238).
T1 sequence: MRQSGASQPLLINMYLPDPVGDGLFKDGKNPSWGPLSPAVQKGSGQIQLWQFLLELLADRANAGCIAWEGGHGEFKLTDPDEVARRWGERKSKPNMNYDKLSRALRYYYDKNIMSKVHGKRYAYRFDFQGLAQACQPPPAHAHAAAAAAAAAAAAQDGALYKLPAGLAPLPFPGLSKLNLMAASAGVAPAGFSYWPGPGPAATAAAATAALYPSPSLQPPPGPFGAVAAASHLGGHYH
The following applies: protein: recombinant; tags: N-terminal GST; dsDNA, one strand shown. In a few lines: (§1)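 After expression in yeast as GST fusions, human transcription factors were bound to glutathione beads, DNA-barcoded and mixed with a tag-only sample. The pools were incubated with 200 nmole of a 16-mer random double-stranded DNA library in Tris/NaCl/DTT/glycerol buffer (30 min, room temperature), washed and crosslinked with 0.1% formaldehyde. Proximity ligation with BsaI/T4 ligase ran for 1 h at 37 °C, before PCR amplification and sequencing on an Illumina NextSeq500. Binding signal is a hexamer's read frequency for a factor divided by its frequency for the tag-only sample.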

For a further assay, the target named is ETV5 (Homo sapiens, UniProt P41161 1-510). The following applies: protein: recombinant; tags: N-terminal GST; dsDNA, one strand shown. In short, it runs like this: as §1
Another assay deals with HSF1 (Homo sapiens, UniProt Q00613 1-529). The note with it: protein: recombinant; tags: N-terminal GST; chain copies: 3; dsDNA, one strand shown. In a few lines: as §1
The target of a further assay is T2, SPIC (Homo sapiens, UniProt Q8N5J4 1-248).
T2 sequence: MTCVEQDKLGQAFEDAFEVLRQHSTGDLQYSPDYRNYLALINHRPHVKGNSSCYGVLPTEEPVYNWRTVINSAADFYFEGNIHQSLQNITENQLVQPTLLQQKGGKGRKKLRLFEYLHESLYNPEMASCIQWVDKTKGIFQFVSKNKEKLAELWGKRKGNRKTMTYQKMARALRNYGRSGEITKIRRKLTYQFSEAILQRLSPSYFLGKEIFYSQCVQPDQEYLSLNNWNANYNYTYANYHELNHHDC
The note with it: protein: recombinant; tags: N-terminal GST; dsDNA, one strand shown. In a few lines:
as §1

The target of the next assay is ELF4 (Homo sapiens, UniProt Q99607 1-663). The note with it: protein: recombinant; tags: N-terminal GST; dsDNA, one strand shown. In short, it runs like this: as §1
The target of the next assay is T3, ELK4 (Homo sapiens, UniProt P28324-2 1-405).
T3 sequence: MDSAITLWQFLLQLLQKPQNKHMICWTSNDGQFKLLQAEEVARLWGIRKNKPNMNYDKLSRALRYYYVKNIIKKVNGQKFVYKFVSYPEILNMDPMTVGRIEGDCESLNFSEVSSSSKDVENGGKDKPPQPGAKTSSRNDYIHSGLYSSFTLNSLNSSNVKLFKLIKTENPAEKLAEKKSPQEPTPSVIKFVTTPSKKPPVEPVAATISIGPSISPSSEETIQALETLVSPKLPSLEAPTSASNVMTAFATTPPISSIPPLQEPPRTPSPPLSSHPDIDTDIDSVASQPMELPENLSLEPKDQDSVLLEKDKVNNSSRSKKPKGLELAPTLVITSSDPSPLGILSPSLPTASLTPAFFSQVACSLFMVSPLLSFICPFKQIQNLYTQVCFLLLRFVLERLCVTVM
The note with it: protein: recombinant; tags: N-terminal GST; dsDNA, one strand shown. In a few lines:
as §1

A further assay has as its target T4, ETV2 (Homo sapiens, UniProt O00321 1-342).
T4 sequence: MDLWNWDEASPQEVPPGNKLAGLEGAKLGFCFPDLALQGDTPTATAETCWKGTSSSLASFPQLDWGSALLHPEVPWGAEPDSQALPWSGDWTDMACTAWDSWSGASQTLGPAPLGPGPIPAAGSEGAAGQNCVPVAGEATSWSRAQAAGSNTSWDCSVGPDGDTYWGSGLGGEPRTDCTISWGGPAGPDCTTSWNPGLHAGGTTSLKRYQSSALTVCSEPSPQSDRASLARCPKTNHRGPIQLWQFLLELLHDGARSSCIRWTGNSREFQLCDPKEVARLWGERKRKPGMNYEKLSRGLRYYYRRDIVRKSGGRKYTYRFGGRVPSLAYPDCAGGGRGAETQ
The following applies: protein: recombinant; tags: N-terminal GST; dsDNA, one strand shown. In short, it runs like this:
as §1

Another assay addresses T5, ELF3 (Homo sapiens, UniProt P78545 1-371).
T5 sequence: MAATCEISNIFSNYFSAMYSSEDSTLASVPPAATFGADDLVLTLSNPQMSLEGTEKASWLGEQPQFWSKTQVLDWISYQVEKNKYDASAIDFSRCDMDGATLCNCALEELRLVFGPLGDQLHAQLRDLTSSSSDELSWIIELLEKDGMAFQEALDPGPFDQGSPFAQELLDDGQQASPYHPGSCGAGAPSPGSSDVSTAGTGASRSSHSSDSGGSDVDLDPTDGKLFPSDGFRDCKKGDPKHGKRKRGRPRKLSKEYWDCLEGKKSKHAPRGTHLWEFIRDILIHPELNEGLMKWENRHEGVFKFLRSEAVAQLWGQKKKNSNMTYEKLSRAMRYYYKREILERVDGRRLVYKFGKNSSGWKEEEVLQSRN
The note with it: protein: recombinant; tags: N-terminal GST; dsDNA, one strand shown. In short, it runs like this:
as §1

The target of a further assay is CRX (Homo sapiens, UniProt O43186 1-299). The note with it: protein: recombinant; tags: N-terminal GST; dsDNA, one strand shown. In a few lines:
as §1

The next assay concerns the target ETV1 (Homo sapiens, UniProt P50549 1-477). The following applies: protein: recombinant; tags: N-terminal GST; dsDNA, one strand shown. In short, it runs like this: as §1

ELF4, sequence (Q99607 whole entry): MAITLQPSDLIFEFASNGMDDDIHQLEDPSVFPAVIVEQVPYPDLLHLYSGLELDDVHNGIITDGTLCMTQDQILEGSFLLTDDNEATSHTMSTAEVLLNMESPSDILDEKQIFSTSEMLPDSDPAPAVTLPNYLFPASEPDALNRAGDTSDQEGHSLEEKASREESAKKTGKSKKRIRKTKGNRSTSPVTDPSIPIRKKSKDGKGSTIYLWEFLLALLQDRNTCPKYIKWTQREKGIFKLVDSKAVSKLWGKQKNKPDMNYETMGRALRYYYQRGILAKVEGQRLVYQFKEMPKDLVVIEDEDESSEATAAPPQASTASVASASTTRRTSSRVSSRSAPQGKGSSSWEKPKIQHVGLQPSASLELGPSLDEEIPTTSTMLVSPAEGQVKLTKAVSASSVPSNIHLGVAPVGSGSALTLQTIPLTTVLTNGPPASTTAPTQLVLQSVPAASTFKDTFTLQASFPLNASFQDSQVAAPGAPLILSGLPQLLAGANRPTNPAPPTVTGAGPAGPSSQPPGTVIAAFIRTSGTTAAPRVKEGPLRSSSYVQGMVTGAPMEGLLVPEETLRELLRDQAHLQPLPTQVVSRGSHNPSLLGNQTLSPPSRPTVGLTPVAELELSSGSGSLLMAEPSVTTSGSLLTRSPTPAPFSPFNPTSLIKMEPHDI
CRX, sequence (O43186 whole entry): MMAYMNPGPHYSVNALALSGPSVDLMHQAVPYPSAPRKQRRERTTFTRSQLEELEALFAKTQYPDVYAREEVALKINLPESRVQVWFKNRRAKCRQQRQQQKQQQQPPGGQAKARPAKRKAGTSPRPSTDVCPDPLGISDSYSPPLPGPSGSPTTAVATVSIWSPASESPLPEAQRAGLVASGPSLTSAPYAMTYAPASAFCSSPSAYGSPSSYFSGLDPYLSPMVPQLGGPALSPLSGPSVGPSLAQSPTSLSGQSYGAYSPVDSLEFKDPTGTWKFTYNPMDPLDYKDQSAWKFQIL
ETV5, sequence (P41161 whole entry): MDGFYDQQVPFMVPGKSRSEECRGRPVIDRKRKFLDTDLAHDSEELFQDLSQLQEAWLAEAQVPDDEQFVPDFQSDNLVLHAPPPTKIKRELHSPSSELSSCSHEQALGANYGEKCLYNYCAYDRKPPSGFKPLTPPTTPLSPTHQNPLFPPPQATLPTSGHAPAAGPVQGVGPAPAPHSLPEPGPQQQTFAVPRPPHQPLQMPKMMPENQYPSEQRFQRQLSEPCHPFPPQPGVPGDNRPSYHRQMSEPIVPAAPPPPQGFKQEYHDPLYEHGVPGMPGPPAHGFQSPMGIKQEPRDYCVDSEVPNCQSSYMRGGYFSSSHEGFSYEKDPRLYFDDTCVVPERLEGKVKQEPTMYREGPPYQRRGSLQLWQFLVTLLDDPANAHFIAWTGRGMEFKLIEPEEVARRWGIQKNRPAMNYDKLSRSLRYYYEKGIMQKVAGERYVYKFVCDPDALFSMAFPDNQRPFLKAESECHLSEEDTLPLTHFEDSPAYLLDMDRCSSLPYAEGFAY
HSF1, sequence (Q00613 whole entry): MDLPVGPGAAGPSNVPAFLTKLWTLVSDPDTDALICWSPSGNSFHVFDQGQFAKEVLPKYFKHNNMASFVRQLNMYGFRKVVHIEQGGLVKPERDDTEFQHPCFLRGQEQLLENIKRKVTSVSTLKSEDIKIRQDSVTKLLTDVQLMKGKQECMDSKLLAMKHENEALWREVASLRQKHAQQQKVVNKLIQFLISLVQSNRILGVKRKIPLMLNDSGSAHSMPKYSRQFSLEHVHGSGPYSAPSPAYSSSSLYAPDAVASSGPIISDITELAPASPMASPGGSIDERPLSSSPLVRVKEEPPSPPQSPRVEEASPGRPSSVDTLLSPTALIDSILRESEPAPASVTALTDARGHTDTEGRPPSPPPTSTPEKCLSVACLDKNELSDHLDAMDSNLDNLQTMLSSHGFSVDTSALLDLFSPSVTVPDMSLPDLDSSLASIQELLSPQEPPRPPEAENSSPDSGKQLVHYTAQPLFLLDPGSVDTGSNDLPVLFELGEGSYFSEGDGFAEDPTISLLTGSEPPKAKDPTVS
ETV1, sequence (P50549 whole entry): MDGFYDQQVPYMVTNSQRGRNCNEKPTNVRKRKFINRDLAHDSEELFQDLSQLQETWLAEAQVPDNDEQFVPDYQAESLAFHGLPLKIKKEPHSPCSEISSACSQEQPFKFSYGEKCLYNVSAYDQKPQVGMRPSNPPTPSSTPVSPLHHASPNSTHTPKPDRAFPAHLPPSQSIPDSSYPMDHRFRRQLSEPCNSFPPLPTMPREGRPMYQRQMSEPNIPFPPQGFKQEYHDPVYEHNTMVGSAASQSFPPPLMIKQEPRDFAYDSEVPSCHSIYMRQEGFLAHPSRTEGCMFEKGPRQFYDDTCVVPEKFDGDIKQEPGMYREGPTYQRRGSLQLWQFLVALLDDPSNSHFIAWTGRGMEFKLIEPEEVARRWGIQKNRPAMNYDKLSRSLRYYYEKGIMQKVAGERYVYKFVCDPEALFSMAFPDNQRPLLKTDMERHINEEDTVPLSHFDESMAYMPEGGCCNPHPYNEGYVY

CATATT: the binding signal with FEV was 1.22 fold enrichment (6-mer frequency, TF over GST control); with ETV5, 1.26 fold enrichment (6-mer frequency, TF over GST control); with HSF1 it was 1.31 fold enrichment (6-mer frequency, TF over GST control); in the assay with SPIC, 1.12 fold enrichment (6-mer frequency, TF over GST control); with ELF4, 1.32 fold enrichment (6-mer frequency, TF over GST control); in the assay with ELK4 it was 1.29 fold enrichment (6-mer frequency, TF over GST control). Also, the binding signal was 1.43 fold enrichment (6-mer frequency, TF over GST control) with ETV2; 1.35 fold enrichment (6-mer frequency, TF over GST control) with ELF3; 1.33 fold enrichment (6-mer frequency, TF over GST control) with CRX; 1.25 fold enrichment (6-mer frequency, TF over GST control) with ETV1.

On to ATTCCT, for which the binding signal with FEV is 1.34 fold enrichment (6-mer frequency, TF over GST control); with ETV5 it was 1.39 fold enrichment (6-mer frequency, TF over GST control); with HSF1 it was 1.57 fold enrichment (6-mer frequency, TF over GST control); with SPIC it was 1.27 fold enrichment (6-mer frequency, TF over GST control); in the assay with ELF4 it was 1.39 fold enrichment (6-mer frequency, TF over GST control); with ELK4, 1.22 fold enrichment (6-mer frequency, TF over GST control). Moreover, the binding signal with ETV2 is 1.45 fold enrichment (6-mer frequency, TF over GST control); in the assay with ELF3 it was 1.2 fold enrichment (6-mer frequency, TF over GST control); in the assay with CRX, 1.33 fold enrichment (6-mer frequency, TF over GST control); in the assay with ETV1, 1.28 fold enrichment (6-mer frequency, TF over GST control).

Take GCTTCA: the binding signal with FEV is 1.27 fold enrichment (6-mer frequency, TF over GST control); with ETV5, 1.24 fold enrichment (6-mer frequency, TF over GST control); in the assay with HSF1 it was 1.23 fold enrichment (6-mer frequency, TF over GST control); with SPIC, 1.3 fold enrichment (6-mer frequency, TF over GST control); with ELF4 it was 1.29 fold enrichment (6-mer frequency, TF over GST control); in the assay with ELK4 it was 1.36 fold enrichment (6-mer frequency, TF over GST control). Besides, the binding signal with ETV2 was 1.29 fold enrichment (6-mer frequency, TF over GST control); in the assay with ELF3 it was 1.31 fold enrichment (6-mer frequency, TF over GST control); with CRX it was 1.1 fold enrichment (6-mer frequency, TF over GST control); with ETV1, 1.23 fold enrichment (6-mer frequency, TF over GST control).

As to AATTGT, the binding signal is 1.25 fold enrichment (6-mer frequency, TF over GST control) in the assay with FEV; 1.2 fold enrichment (6-mer frequency, TF over GST control) with ETV5; 1.18 fold enrichment (6-mer frequency, TF over GST control) with HSF1; 1.26 fold enrichment (6-mer frequency, TF over GST control) with SPIC; 1.29 fold enrichment (6-mer frequency, TF over GST control) with ELF4; 1.14 fold enrichment (6-mer frequency, TF over GST control) with ELK4. Besides, the binding signal was 1.33 fold enrichment (6-mer frequency, TF over GST control) with ETV2; 1.31 fold enrichment (6-mer frequency, TF over GST control) with ELF3; 1.17 fold enrichment (6-mer frequency, TF over GST control) with CRX; 1.22 fold enrichment (6-mer frequency, TF over GST control) with ETV1.

Regarding CCTACG, the binding signal with FEV was 1.48 fold enrichment (6-mer frequency, TF over GST control); in the assay with ETV5, 1.32 fold enrichment (6-mer frequency, TF over GST control); with HSF1, 1.21 fold enrichment (6-mer frequency, TF over GST control); in the assay with SPIC it was 1.37 fold enrichment (6-mer frequency, TF over GST control); in the assay with ELF4, 1.37 fold enrichment (6-mer frequency, TF over GST control); in the assay with ELK4, 1.38 fold enrichment (6-mer frequency, TF over GST control). In addition, the binding signal in the assay with ETV2 is 1.44 fold enrichment (6-mer frequency, TF over GST control); in the assay with ELF3 it was 1.5 fold enrichment (6-mer frequency, TF over GST control); with CRX, 1.11 fold enrichment (6-mer frequency, TF over GST control); with ETV1, 1.47 fold enrichment (6-mer frequency, TF over GST control).

Turning to ATAAAA, the binding signal in the assay with FEV is 1.15 fold enrichment (6-mer frequency, TF over GST control); with ETV5 it was 1.12 fold enrichment (6-mer frequency, TF over GST control); with HSF1 it was 1.31 fold enrichment (6-mer frequency, TF over GST control); with SPIC, 1.02 fold enrichment (6-mer frequency, TF over GST control); with ELF4, 1.2 fold enrichment (6-mer frequency, TF over GST control); in the assay with ELK4, 1.17 fold enrichment (6-mer frequency, TF over GST control). Further, the binding signal with ETV2 was 1.2 fold enrichment (6-mer frequency, TF over GST control); in the assay with ELF3 it was 1.2 fold enrichment (6-mer frequency, TF over GST control); with CRX, 1.43 fold enrichment (6-mer frequency, TF over GST control); in the assay with ETV1 it was 1.16 fold enrichment (6-mer frequency, TF over GST control).

With CTACTC, the binding signal in the assay with FEV is 1.37 fold enrichment (6-mer frequency, TF over GST control); in the assay with ETV5, 1.35 fold enrichment (6-mer frequency, TF over GST control); with HSF1, 1.32 fold enrichment (6-mer frequency, TF over GST control); with SPIC, 1.21 fold enrichment (6-mer frequency, TF over GST control); with ELF4, 1.37 fold enrichment (6-mer frequency, TF over GST control); with ELK4, 1.41 fold enrichment (6-mer frequency, TF over GST control). In addition, the binding signal in the assay with ETV2 is 1.38 fold enrichment (6-mer frequency, TF over GST control); with ELF3, 1.32 fold enrichment (6-mer frequency, TF over GST control); with CRX it was 1.28 fold enrichment (6-mer frequency, TF over GST control); with ETV1, 1.32 fold enrichment (6-mer frequency, TF over GST control).

TGGTAA: the binding signal with FEV is 1.15 fold enrichment (6-mer frequency, TF over GST control); with ETV5, 1.23 fold enrichment (6-mer frequency, TF over GST control); in the assay with HSF1, 1.45 fold enrichment (6-mer frequency, TF over GST control); with SPIC, 1.09 fold enrichment (6-mer frequency, TF over GST control); in the assay with ELF4, 1.23 fold enrichment (6-mer frequency, TF over GST control); with ELK4 it was 1.39 fold enrichment (6-mer frequency, TF over GST control). For the same sequence, the binding signal is 1.3 fold enrichment (6-mer frequency, TF over GST control) in the assay with ETV2; 1.15 fold enrichment (6-mer frequency, TF over GST control) with ELF3; 1.51 fold enrichment (6-mer frequency, TF over GST control) with CRX; 1.27 fold enrichment (6-mer frequency, TF over GST control) in the assay with ETV1.
